Results published in the supplement of paper PMC13380429.

System: Vero E6 infected with SARS-CoV-2
Assay: inhibition of SARS-CoV-2 cytopathic effect; higher = more antiviral protection, active = above 15
Details: 48 h

Measured: inhibition of SARS-CoV-2 cytopathic effect

CN1CCN(C(c2ccccc2)c2ccccc2)CC1 [cyclizine]
inactive: 1 nM -1.86% | 8.33 nM -1.86% | 100 nM -1.97% | 833.33 nM -0.45% | 10000 nM 0.42%

NCCCCN=C(N)N [agmatine]
inactive: 1 nM 2.36% | 8.33 nM 2.56% | 100 nM -1.24% | 833.33 nM -2.12% | 10000 nM -4.69%

CCCCCCCCCCCC(=O)N(CCO)CCO [lauric-diethanolamide]
inactive: 1 nM 1.82% | 8.33 nM 1.8% | 100 nM -1.44% | 833.33 nM 1.01% | 10000 nM -2.1%

CC(C)(C)C(=O)OCOC(=O)[C@@H]1N2C(=O)C[C@H]2S(=O)(=O)C1(C)C [sulbactam-pivoxil]
inactive: 1 nM -1.2% | 8.33 nM -4.28% | 100 nM -7.15% | 833.33 nM 5.91% | 10000 nM -2.18%

Oc1ccc([C@H]2COc3cc(O)ccc3C2)cc1 [equol]
inactive: 1 nM -2.73% | 8.33 nM -1.03% | 100 nM -2.88% | 833.33 nM 3.83% | 10000 nM 0.31%

N#Cc1c[nH]c2c(C(=O)N3CCN(CCc4ccc(F)cc4)CC3)cccc12 [pruvanserin]
inactive: 1 nM 3.23% | 8.33 nM -1.53% | 100 nM 2.62% | 833.33 nM 1.31% | 10000 nM 1.69%

O=C1Nc2ccc(Cl)c3c2C1(CCCCN1CC=C(c2ccc(Cl)cc2)CC1)CCC3 (stereo not given)
inactive: 1 nM 0.36% | 8.33 nM -1.45% | 100 nM -2.5% | 833.33 nM -2.84% | 10000 nM -3.25%

COc1c(N2CCNC(C)C2)c(F)cc2c(=O)c(C(=O)O)cn(C3CC3)c12 (stereo not given) [gatifloxacin]
inactive: 1 nM -0.1% | 8.33 nM 1.9% | 100 nM 0.16% | 833.33 nM 0.37% | 10000 nM -2.52%

CC(=O)CC(c1ccccc1)c1c(O)c2ccccc2oc1=O (stereo not given) [warfarin]
inactive: 1 nM -10.1% | 8.33 nM -9.65% | 100 nM -9.92% | 833.33 nM -10.1% | 10000 nM -14.2%

O=C(O)C1=C[C@@H](O)[C@@H](O)[C@H](O)C1 [shikimic-acid]
inactive: 1 nM 2.18% | 8.33 nM 1.14% | 100 nM 0.89% | 833.33 nM 2.68% | 10000 nM 0.85%

CC(=O)N(C)c1cccc(-c2ccnc3c(C(=O)c4cccs4)cnn23)c1 [indiplon]
inactive: 1 nM 2.87% | 8.33 nM 0.82% | 100 nM 4.78% | 833.33 nM 4.31% | 10000 nM 0.34%

Cc1cnc(C(=O)O)c[n+]1[O-] [acipimox]
inactive: 1 nM -1.88% | 8.33 nM -0.46% | 100 nM -1.4% | 833.33 nM -2.17% | 10000 nM -1.06%

CC(C)NC[C@@H](O)COc1ccc(CC(N)=O)cc1 (racemic) [atenolol-(+/-)]
inactive: 1 nM -2.25% | 8.33 nM 0.225% | 100 nM 0.74% | 833.33 nM 0.24% | 10000 nM -0.8%

CN[C@@H]1[C@@H](O[C@H]2O[C@H](CO)[C@@H](N)[C@H](O)[C@H]2O)O[C@H]2C[C@@H](N)[C@@H](O[C@H]3[C@H](O)[C@@H](O)[C@H](N)C[C@@H]3N)O[C@@H]2[C@@H]1O [apramycin]
inactive: 1 nM -4.27% | 8.33 nM -2.53% | 100 nM -2.38% | 833.33 nM 0.37% | 10000 nM 0.71%

Cc1nc2c(O)cccc2c(=O)[nH]1
inactive: 1 nM 2.07% | 8.33 nM 2.96% | 100 nM -2.15% | 833.33 nM 3.67% | 10000 nM 4.88%

C=C[C@H]1CN2CC[C@H]1C[C@@H]2[C@@H](O)c1ccnc2ccc(OC)cc12 [quinidine]
inactive: 1 nM -8.54% | 8.33 nM -5.1% | 100 nM -8.19% | 833.33 nM -4.54% | 10000 nM -4.21%

O=Nc1ccc(O)c2ncccc12
inactive: 1 nM 3.04% | 8.33 nM -4.1% | 100 nM 1.42% | 833.33 nM 13.5%
active: 10000 nM 19.6%

C[C@@H]1C[C@H]2[C@@H]3C[C@H](F)C4=CC(=O)C=C[C@]4(C)[C@@]3(Cl)[C@@H](O)C[C@]2(C)[C@H]1C(=O)COC(=O)C(C)(C)C [clocortolone-pivalate]
inactive: 1 nM 0.49% | 8.33 nM 2.86% | 100 nM -2.33% | 833.33 nM 1.18% | 10000 nM -2.12%

CCn1c(=O)c(-c2cc[nH]n2)cc2c(C)nc(N)nc21 [voxtalisib]
inactive: 1 nM 2.67% | 8.33 nM 3.03% | 100 nM 1.3% | 833.33 nM 0.46% | 10000 nM -4.32%

COC(=O)[C@H](CC(C)C)NC(=O)[C@@H](N)CC(C)C [leucylleucine-methyl-ester]
inactive: 1 nM -2.04% | 8.33 nM 0.78% | 100 nM -1.7% | 833.33 nM -0.61% | 10000 nM -0.55%

O=C1CC2(CCCC2)CC(=O)N1CCNC[C@H]1COc2ccccc2O1
inactive: 1 nM -0.99% | 8.33 nM -2.08% | 100 nM -0.87% | 833.33 nM 0.95% | 10000 nM -2.14%

NC(=O)c1ncn([C@@H]2O[C@H](CO)[C@@H](O)[C@H]2O)n1 [ribavirin]
inactive: 1 nM -5.15% | 8.33 nM -3.9% | 100 nM -6.04% | 833.33 nM -0.66% | 10000 nM 4.23%

CC(=O)[C@]1(O)Cc2c(O)c3c(c(O)c2[C@@H](O[C@H]2C[C@H](N)[C@H](O)[C@H](C)O2)C1)C(=O)c1ccccc1C3=O [idarubicin]
inactive: 1 nM -0.73% | 8.33 nM 1.96% | 100 nM -0.94% | 833.33 nM -13.1% | 10000 nM -6.65%

COc1cccc(/C=N/N=C/c2cccc(OC)c2)c1
inactive: 1 nM -0.08% | 8.33 nM 2.48% | 100 nM -2.17% | 833.33 nM -0.34% | 10000 nM 0.47%

CO[C@@]1(NC(=O)Cc2cccs2)C(=O)N2C(C(=O)O)=C(COC(N)=O)CS[C@@H]21 [cefoxitin]
inactive: 1 nM -0.07% | 8.33 nM -1.13% | 100 nM -0.89% | 833.33 nM 0.12% | 10000 nM 1.09%

Clc1ccc2c(N3CCN(CCCN4CCN(c5ccnc6cc(Cl)ccc56)CC4)CC3)ccnc2c1 [piperaquine-phosphate]
inactive: 1 nM -0.04% | 8.33 nM 1.25% | 100 nM -0.14% | 833.33 nM -1.37% | 10000 nM -2.6%

Cc1c(-c2ccnn2C)cc(C(=O)NCc2ccc(S(C)(=O)=O)cn2)c(=O)n1-c1cccc(C(F)(F)F)c1
inactive: 1 nM -2.24% | 8.33 nM -0.81% | 100 nM -0.79% | 833.33 nM -2.96% | 10000 nM -0.81%

Cc1cc(-c2cc(O)ccc2Cl)cc2nnc(Nc3ccc(OCCN4CCCC4)cc3)nc12
inactive: 1 nM -1.19% | 8.33 nM 1.04% | 100 nM 4.54% | 833.33 nM -1.25% | 10000 nM -21.4%

CC(C)(C)CC(C)(C)c1ccc(OCCOCC[N+](C)(C)Cc2ccccc2)cc1 [benzethonium]
inactive: 1 nM -8.35% | 8.33 nM -10.6% | 100 nM -12.9% | 833.33 nM -9.21% | 10000 nM -15.1%

CC[C@]12C=CCN3CC[C@@]4(c5cc([C@@]6(C(=O)OC)C[C@@H]7C[C@@H](C(C)(F)F)CN(Cc8c6[nH]c6ccccc86)C7)c(OC)cc5N(C)[C@H]4[C@@](O)(C(=O)OC)[C@@H]1OC(C)=O)[C@@H]32 [Vinflunine Ditartrate]
inactive: 1 nM 3.38% | 8.33 nM 3.35% | 100 nM 2.91% | 833.33 nM -2.99% | 10000 nM -3.92%

NC1CCN(c2c(F)cc3c(=O)c(C(=O)O)cn(C4CC4)c3c2Cl)C1 (stereo not given) [clinafloxacin]
inactive: 1 nM 2.47% | 8.33 nM 0.61% | 100 nM -1% | 833.33 nM -0.8% | 10000 nM 0.5%

COc1ccc(CCN(C)CCCC(C#N)(c2cc(OC)c(OC)c(OC)c2)C(C)C)cc1OC (stereo not given) [gallopamil]
inactive: 1 nM -0.29% | 8.33 nM 0.76% | 100 nM -0.41% | 833.33 nM 0.33% | 10000 nM -2.43%

Cc1c(NC(=O)N2CCOCC2)ccc2c1c1ccccc1n2C(C)C
inactive: 1 nM 0.94% | 8.33 nM -0.34% | 100 nM -2.07% | 833.33 nM 2.48% | 10000 nM 0.62%

COC(=O)[C@@H]1[C@H]2C[C@H]3c4[nH]c5ccccc5c4CCN3C[C@@H]2CC[C@@H]1O [yohimbine]
inactive: 1 nM 0.18% | 8.33 nM 2.4% | 100 nM 1.41% | 833.33 nM -1.6% | 10000 nM -0.14%

NC1CCN(c2cccc(Cl)n2)CC1
inactive: 1 nM 0.72% | 8.33 nM -1.55% | 100 nM -4.6% | 833.33 nM -0.29% | 10000 nM -3.39%

COc1cccc(-c2cc(F)ccc2[C@H]2Cc3nc(N)nc(C)c3C(=O)N2)n1
inactive: 1 nM -0.35% | 8.33 nM 0.26% | 100 nM -1.38% | 833.33 nM -0.51% | 10000 nM -10.9%

O=C(NC(=O)c1c(F)cccc1F)Nc1cc(Cl)c(OC(F)(F)C(F)C(F)(F)F)cc1Cl (stereo not given) [lufenuron]
inactive: 1 nM 1.67% | 8.33 nM 2.18% | 100 nM -1.16% | 833.33 nM 2.95% | 10000 nM 1.2%

CC[C@]1(O)C[C@@H]2CN(CCc3c([nH]c4ccccc34)[C@@](C(=O)OC)(c3cc4c(cc3OC)N(C)[C@H]3[C@@](O)(C(=O)OC)[C@H](OC(C)=O)[C@]5(CC)C=CCN6CC[C@]43[C@@H]65)C2)C1 [Vinblastine (sulfate)]
inactive: 1 nM -0.48% | 8.33 nM 1.74% | 100 nM -0.03% | 833.33 nM 0.75% | 10000 nM -0.15%
